# Screens deposited in PubChem by National Center for Advancing Translational Sciences (NCATS).
# Cruzain noTriton: qHTS Assay for Promiscuous and Specific Inhibitors of Cruzain (without detergent); Cruzipain (Trypanosoma cruzi), P25779; purified cruzain, Z-FR-AMC fluorescence, no detergent; Potency, µM, usual class: inhibitors; 2.3% of 200,000 active; AID 1476, 2009; further: nearly all actives have a fitted effect of over 40% in size
# Target sequence (P25779 123-467 limits assumed): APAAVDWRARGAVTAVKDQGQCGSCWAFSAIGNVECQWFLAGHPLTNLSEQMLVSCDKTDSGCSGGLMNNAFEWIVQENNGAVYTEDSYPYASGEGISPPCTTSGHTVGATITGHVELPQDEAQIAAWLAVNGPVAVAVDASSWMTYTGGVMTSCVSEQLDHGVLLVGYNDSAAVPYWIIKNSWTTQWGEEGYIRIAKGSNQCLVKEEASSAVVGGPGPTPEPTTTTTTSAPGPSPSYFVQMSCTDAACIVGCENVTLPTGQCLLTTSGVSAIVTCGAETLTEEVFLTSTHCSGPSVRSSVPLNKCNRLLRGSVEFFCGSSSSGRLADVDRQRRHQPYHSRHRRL
#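 Detergent-free condition (0.00005% Triton X-100) in acetate buffer pH 5.5 with DTT. 1.5 nM enzyme and compound were pre-mixed 15 min, then 2 uM Z-FR-AMC substrate added; reaction progress from fluorescence change between first and third reads (60 s).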
# Cruzain Triton: qHTS Assay for Promiscuous and Specific Inhibitors of Cruzain (with detergent) | purified cruzain, Z-FR-AMC fluorescence, 0.01% Triton | Potency, µM, hits mostly inhibitors | 0.43% of 200,000 active | AID 1478, 2009; further: nearly all actives have a fitted effect of over 40% in size
#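 Read-out: AMC fluorescence (360 nm excitation, 450 nm emission), four reads over 2 min, first-to-third difference used. Conditions: cruzain 1.5 nM, Z-FR-AMC 2 uM, pH 5.5 acetate, 5 mM DTT, 0.01% Triton X-100.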
# Hits are given with their value; 0 = inactive; ? = inconclusive. In the library only some 2.5% were active in any assay of this set; here they are far more common. The call rests on the fitted dose curve; in most records, active means well fitted curve in the direction sought with a large enough effect; inconclusive means small, poorly fitted or top-dose-only effect, or another doubt; inactive means no such curve, though single readings can be large; an effect the other way counts as inactive or inconclusive.
SMILES,Cruzain noTriton,Cruzain Triton
O=C(Nc1nc(-c2ccc3c(c2)OCO3)cs1)C1COc2ccccc2O1 (centres undefined),?,0
O=C(C#Cc1cccc([N+](=O)[O-])c1)c1ccccc1,0,8.9µM
Cc1ccc(CN2CCSc3ccc(C(=O)NCC(C)c4ccccc4)cc32)cc1 (centres undefined),0,0
CCCc1ccc(-c2cc(C(=O)N/N=C/c3ccc([N+](=O)[O-])o3)c3ccccc3n2)cc1,16µM,0
Cc1ccn2c(=O)c(NC(=O)c3cccc([N+](=O)[O-])c3C)c(C)nc2c1,0,0
O=[N+]([O-])c1ccc(OC/C=C2\Oc3ccc([N+](=O)[O-])cc3C2N2CCOCC2)cc1 (centres undefined),0,0
CC1CN(C(=O)CCC(=O)Nc2cc(F)ccc2F)c2ccccc2S1 (centres undefined),0,0
Cc1ccc(/C=C2\CCC3=C2OC(N)=C(C#N)C3c2ccc(C)cc2)cc1 (centres undefined),25µM,0
COc1cccc(NC(=O)C2CC(=O)N(c3ccc(Br)cc3)C2)c1 (centres undefined),0,0
Cc1ccc(/C=N/c2sc3c(c2C#N)CCC3)s1,0,0
CCN(CC)c1ccc(C(=O)N2CCC(c3c[nH]c4ccccc34)(c3c[nH]c4ccccc34)CC2)cc1,10µM,0
COc1ccc(CNC(=O)c2c(Nc3ccc(OC)cc3OC)sc(C(=O)c3ccc(Cl)cc3)c2N)cc1,13µM,0
CN1CCN(c2ncc3nc(-c4cccc(C#N)c4)c(=O)n(C)c3n2)CC1,?,17.8µM
Clc1cccc(/C=N/Nc2nc(Cl)nc3ccccc23)c1,?,0
Cc1ccc(CCNC(=O)CCSCc2ccccc2F)cc1,0,0
Cc1c(C(=O)N(C)C)sc2c1c(=O)n(-c1ccc(Cl)c(Cl)c1)c(=O)n2CC(=O)N1CCCCC1C (centres undefined),?,0
CCOC(=O)c1cnc2c(ccc3ccccc32)c1Nc1ccc(N(C)C)cc1,0,0
CCOC(=O)/C(=C\C=C\c1ccccc1)NC(=O)c1ccccc1,0,0
Cc1cc2oc(C(=O)Nc3cccc(-c4nc5ccccc5o4)c3)c(C)c2cc1Cl,0,0
COC(=O)[C@H](CCCN=C(N)N)NC(=O)CCCc1c(-c2ccccc2)[nH]c2c(F)cc(F)cc12,0,0
CCc1ccc(C2=Nn3c(nnc3-c3cccs3)SC2)cc1,0,0
O=C1NC(=S)S/C1=C\c1ccc(SCc2ccco2)o1,?,15.8µM
CCCc1cc(=O)oc2c(CN3CCCC3)c(O)c(Cl)cc12,?,32µM
CC(=O)c1cccc(NC(=O)C2CCN(S(=O)(=O)c3ccc4[nH]c(=O)ccc4c3)CC2)c1,0,0
O=C(Cn1ncc2c3ccccc3n(Cc3cccc(Cl)c3)c2c1=O)Nc1ccc(F)cc1F,0,0
SMILES,Cruzain noTriton,Cruzain Triton
COc1ccc(Cl)cc1NS(=O)(=O)c1cc(-c2cc(C)no2)ccc1C,0,0
CCSc1nc(-c2ccc(OC)cc2)cc(-c2ccccc2)c1C#N,0,0
CCNc1nc(NC(C)(C)C)nc(N2CCCC2)n1,0,0
COc1cccc(-c2ccc3ncnc(N4CCNCC4)c3c2)c1,0,0
O=C(CNC(=O)c1ccccc1Cl)OCc1cc(=O)n2ccsc2n1,13µM,25µM
O=c1c2cc3c(nc2ncn1Cc1ccccc1F)CCCC3,0,0
Cc1ccc(CN2CCN(C3CCN(C(=O)c4ccc(C)cc4)CC3)C(=O)C2=O)cc1,0,0
Cc1ccccc1Nc1nc(CSc2nnnn2-c2ccccc2)cs1,20µM,0
COc1ccc(C2CC(=O)c3cc(-c4nc(-c5ccc(Cl)cc5)c(C)s4)c(=O)[nH]c3C2)cc1 (centres undefined),0,0
CC(C)Cn1c(=O)c2ccccc2n2c(CCC(=O)NCc3ccc(Cl)cc3)nnc12,0,0
Cc1c(C2=CCN(S(=O)(=O)c3cccc(Cl)c3)CC2)c2ccccc2n1CC(=O)N1CCCC1,0,0
CC1=C(C(=O)Nc2ccccc2C)C(c2ccncc2)n2nc(SCc3ccccc3)nc2N1 (centres undefined),0,0
O=C(Cc1ccccc1)NCCC1=CCCCC1,0,0
CNC(=O)c1[nH]cnc1C(=O)Nc1ccccc1C,0,0
COCCn1c(=O)c(-c2ccc(F)cc2)nc2cnc(OC)nc21,0,0
O=C(NC(=S)Nc1ccccc1N1CCOCC1)c1ccc(-c2cc(Cl)ccc2Cl)o1,10µM,0
CCOC(=O)C1CCCN(c2nc3c(S(=O)(=O)c4ccc(CC)cc4)nnn3c3ccsc23)C1 (centres undefined),0,0
O=C(O)c1ccc(Nc2nc3ccccc3c3nncn23)cc1,0,0
Cc1ccc2c(c1[N+](=O)[O-])C(=O)c1ccccc1C2=O,0,0
Cc1ccc(NC(=O)C2CCCN(S(=O)(=O)c3cccc4nsnc34)C2)cc1C (centres undefined),0,0
O=C(C1CC1)N1CCN(c2nc3c(F)cc(F)cc3s2)CC1,0,0
CC(C)(C)NC(=O)NC(=O)COC(=O)CNC(=O)c1cccc(F)c1,?,22µM
CCOC(=O)C1=C(CSc2nc(-c3ccccc3)ccc2C#N)OC(N)=C(C#N)C1c1cccnc1 (centres undefined),?,0
COc1cc(/C=N/NC(N)=S)ccc1OCC(=O)Nc1ccc(C)c(C)c1,13µM,16µM
CCc1ccc(-n2c(CCC(=O)O)ccc2-c2ccc(F)cc2)cc1,0,0
SMILES,Cruzain noTriton,Cruzain Triton
COc1ccc(/C=N/OC/C(O)=C(\C#N)c2nc3ccccc3[nH]2)cc1OC,0,0
C[C@H](CCC(=O)NN)[C@@H]1CC[C@@H]2[C@H]3CC[C@H]4C[C@@H](O)CC[C@@]4(C)[C@@H]3CC[C@]21C,?,0
COc1ccc(NC(=O)CCC(=O)c2ccc(-c3ccccc3)cc2)cc1,25.1µM,0
CSCCC(NC(=O)c1ccc(Cl)cc1)C(=O)OCC(=O)Nc1cc(Cl)ccc1C#N (centres undefined),0,25µM
Cc1ccc(C(=O)Oc2oc(-c3ccccc3)nc2C=Nc2ccc(N(C)C)cc2)cc1,25µM,28µM
Cc1cccc(C)c1NC(=O)COc1cccc(/C=N/NC(=O)C(=O)NCc2ccccc2)c1,25.1µM,0
N#CC1=C(N)OC2=C(CCc3ccccc32)C1c1ccccc1 (centres undefined),0,0
COc1ccc(-n2c(=O)c3c4c(sc3n(Cc3ccc(C(C)(C)C)cc3)c2=O)CCC4)c(OC)c1,0,0
O=P1(O)Oc2c(c(-c3ccccc3)cc3ccccc23)-c2c(-c3ccccc3)cc3ccccc3c2O1,?,0
O=S(=O)(c1ccc2nc(-c3ccco3)c(-c3ccco3)nc2c1)N1CCOCC1,0,22µM
CN(CC(=O)O)CC(=O)O,0,0
CC(C)c1ccc(OCC(=O)NC(=S)Nc2ccc3c4c(cccc24)CC3)cc1,25µM,0
O=C(NCCc1cn2ccsc2n1)C1CCCCC1,13µM,0
c1ccc(Cc2nnc3sc(Nc4ccccc4)nn23)cc1,25µM,0
